Assay type in all cases: functional
In experiment [1] the target is Solute carrier family 2, facilitated glucose transporter member 1 (Homo sapiens) (UniProt P11166). The experiment in a line: ST_JUDE_LEISH: Cytotoxicity at 2uM final concentration against transgenic Leishmania Mexicana promastigotes LmGLUT1 that are glucose transport deficient and complemented with the human glucose transporter GLUT1. Activity is measured by DNA content using SYBR green in vitro.

Experiment [2] addresses Hexose transporter 1 (Plasmodium falciparum) (UniProt O97467). The experiment in a line: ST_JUDE_LEISH: Cytotoxicity at 2uM final concentration against transgenic Leishmania Mexicana promastigotes LmPfHT that are glucose transport deficient and complemented with the Plasmodium falciparum hexose transporter. Activity is measured by DNA content using SYBR green in vitro.
Experiment [3] has as its target Glucose transporter (Leishmania mexicana) (UniProt O61059). Put plainly: ST_JUDE_LEISH: Cytotoxicity at 2uM final concentration against transgenic Leishmania Mexicana promastigotes LmGT2 that are glucose transport deficient and complemented with the L. Mexicana glucose transporter 2. Activity is measured by DNA content using SYBR green in vitro.

Structures are written as SMILES.

Solute carrier family 2, facilitated glucose transporter member 1 (Homo sapiens), sequence (P11166 whole entry): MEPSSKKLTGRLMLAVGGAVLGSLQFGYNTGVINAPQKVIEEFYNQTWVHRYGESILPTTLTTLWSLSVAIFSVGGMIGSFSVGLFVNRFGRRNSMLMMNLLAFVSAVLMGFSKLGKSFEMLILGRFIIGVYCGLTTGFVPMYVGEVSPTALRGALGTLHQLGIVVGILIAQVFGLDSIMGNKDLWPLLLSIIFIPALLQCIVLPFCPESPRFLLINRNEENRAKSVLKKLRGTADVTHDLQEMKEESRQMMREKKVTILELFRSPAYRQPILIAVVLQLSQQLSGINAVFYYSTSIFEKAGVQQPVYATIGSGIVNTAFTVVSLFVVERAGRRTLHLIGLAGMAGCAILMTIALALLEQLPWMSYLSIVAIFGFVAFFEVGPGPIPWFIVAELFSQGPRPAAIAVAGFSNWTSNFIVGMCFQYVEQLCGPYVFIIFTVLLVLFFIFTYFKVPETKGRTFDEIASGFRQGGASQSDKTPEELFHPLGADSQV

Consider `Cc1ccc(S(=O)(=O)n2cc(-c3ccnc(N)c3)c3cc(Br)cnc32)cc1`, for which the inhibition worked out at 4.4% in experiment [1], 4.2% in experiment [2] and 1.4% in experiment [3].

Regarding `O=C(NCCN1CCCC1)c1cccc(-c2ccc(-c3nc4cc(C(F)(F)F)ccc4[nH]3)cc2)c1`, the inhibition in experiment [1] was found to be 1.29%; in experiment [2], 0.34%; in experiment [3], 0.32%.

Take `CCc1cn(CCc2ccccc2)c2ccc(C(=O)N[C@@H](Cc3ccccc3)[C@H](O)CNC(C)(C)CCCC(C)C)cc12`: the inhibition in experiment [1] is -1.76%; in experiment [2] it was -1.07%; in experiment [3], -2.99%.

For the molecule `CC(C)NCc1ccc(-c2cccc(NC(=O)c3ccc(F)cc3)c2)cc1`, the values for the inhibition in experiment [1], in experiment [2] and in experiment [3] were 6.57%, 9.15% and 6.89%, respectively.

Regarding `C(=Cc1nc2ccccc2s1)c1ccc2c(c1)OCCO2`, the inhibition in experiment [1] is 0.08%; in experiment [2], 0.45%; in experiment [3] it was -2.03%.

On to `CCNc1cc(C(=O)N[C@@H](Cc2ccccc2)[C@H](O)CN[C@@H](C)c2cccc(OC)c2)cc(N2CCCC2=O)c1`, for which the inhibition in experiment [1] is 3.36%; in experiment [2], 2.81%; in experiment [3] it was 3.09%.

For the molecule `CN(C)CCCc1cc2c(cc1Cl)CCN2C(=O)Nc1ccc(-c2ccncc2)c2ccccc12`, the values for the inhibition in experiment [1], in experiment [2] and in experiment [3] were -2.58%, -1.62% and -3.5%, respectively.

As for `COc1ccc2nccc([C@@H](O)CN3CCC(NCc4ccc5c(c4)sc(=O)n5C)CC3)c2c1`, the values for the inhibition in experiment [1], in experiment [2] and in experiment [3] were -0.15%, 0.84% and -1.7%, respectively.

On to `O=C(Nc1nccs1)c1sc2ccccc2c1O`, for which the inhibition was determined as 3.63% in experiment [1], 2.26% in experiment [2] and 1.45% in experiment [3].

Regarding `Cc1[nH]c(C)c(-c2ccc(-c3ccc4c(c3)OCO4)nc2)c(=O)c1Br`, the values for the inhibition in experiment [1], in experiment [2] and in experiment [3] were 0.29%, 1.09% and 0.07%, respectively.

Regarding `Cc1cc(CN2CC[C@H](NC(=O)c3ccc(Cl)c(Cl)c3)C2)ccc1OCCN1CCNCC1`, the inhibition was -0.62% in experiment [1], 0.59% in experiment [2] and 0.3% in experiment [3].

In the case of `Nc1nonc1-c1nc2c(-c3cccc(Cl)c3)nccc2n1CCCNC(=O)Cc1ccc(Cl)cc1`, the inhibition came to 0.7% in experiment [1], 0.77% in experiment [2] and 0.42% in experiment [3].

For the origin of these results see ChEMBL document CHEMBL3433997, “St. Jude Leishmania screening dataset” (2016).
